The target in test [1] is Serine/threonine-protein kinase SIK1 (Homo sapiens) (UniProt P57059). The conditions noted are these: at 10 µM.
The target of test [2] is SRSF protein kinase 1 (Homo sapiens) (UniProt Q96SB4). The conditions noted are these: at 1 µM.
Test [3] shares this target. The conditions noted are these: at 10 µM.
The target in test [4] is SRSF protein kinase 2 (Homo sapiens) (UniProt P78362). The conditions noted are these: at 1 µM.
The target is the same in test [5]. The conditions noted are these: at 10 µM.
In test [6] the target is Serine/threonine-protein kinase 33 (Homo sapiens) (UniProt Q9BYT3). The conditions noted are these: at 1 µM.
Test [7] has the same target. Particulars: at 10 µM.
Test [8] addresses Serine/threonine-protein kinase PLK2 (Homo sapiens) (UniProt Q9NYY3). Particulars: at 1 µM.
For test [9] the target is unchanged. The conditions noted are these: at 10 µM.
Test [10] has as its target Tyrosine-protein kinase SYK (Homo sapiens) (UniProt P43405). The conditions noted are these: at 1 µM.
Test [11] has the same target. Particulars: at 10 µM.
The target in test [12] is T1, Mitogen-activated protein kinase kinase kinase 7 (Homo sapiens) (UniProt O43318).
T1 sequence (whole entry): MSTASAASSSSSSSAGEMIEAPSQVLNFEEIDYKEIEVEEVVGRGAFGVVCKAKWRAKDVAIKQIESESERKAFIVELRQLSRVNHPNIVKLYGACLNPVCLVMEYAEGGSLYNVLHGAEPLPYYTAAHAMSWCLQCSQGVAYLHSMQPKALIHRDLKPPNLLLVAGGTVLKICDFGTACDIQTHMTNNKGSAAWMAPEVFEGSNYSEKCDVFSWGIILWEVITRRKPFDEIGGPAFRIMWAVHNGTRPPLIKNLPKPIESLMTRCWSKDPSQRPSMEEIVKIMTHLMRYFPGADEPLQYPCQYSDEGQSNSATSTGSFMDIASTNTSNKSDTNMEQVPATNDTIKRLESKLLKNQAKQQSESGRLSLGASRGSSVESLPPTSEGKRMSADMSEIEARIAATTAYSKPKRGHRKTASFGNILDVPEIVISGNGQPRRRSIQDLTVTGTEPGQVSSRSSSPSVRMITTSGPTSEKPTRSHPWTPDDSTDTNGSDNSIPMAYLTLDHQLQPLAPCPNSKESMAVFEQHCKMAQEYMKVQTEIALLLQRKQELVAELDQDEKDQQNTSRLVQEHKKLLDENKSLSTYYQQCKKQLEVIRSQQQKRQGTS
Particulars: at 1 µM.

Test [13] concerns the target T1, Mitogen-activated protein kinase kinase kinase 7 (Homo sapiens). Particulars: at 10 µM.
The target of test [14] is T2, Serine/threonine-protein kinase TAO1 (Homo sapiens) (UniProt Q7L7X3).
T2 sequence (whole entry): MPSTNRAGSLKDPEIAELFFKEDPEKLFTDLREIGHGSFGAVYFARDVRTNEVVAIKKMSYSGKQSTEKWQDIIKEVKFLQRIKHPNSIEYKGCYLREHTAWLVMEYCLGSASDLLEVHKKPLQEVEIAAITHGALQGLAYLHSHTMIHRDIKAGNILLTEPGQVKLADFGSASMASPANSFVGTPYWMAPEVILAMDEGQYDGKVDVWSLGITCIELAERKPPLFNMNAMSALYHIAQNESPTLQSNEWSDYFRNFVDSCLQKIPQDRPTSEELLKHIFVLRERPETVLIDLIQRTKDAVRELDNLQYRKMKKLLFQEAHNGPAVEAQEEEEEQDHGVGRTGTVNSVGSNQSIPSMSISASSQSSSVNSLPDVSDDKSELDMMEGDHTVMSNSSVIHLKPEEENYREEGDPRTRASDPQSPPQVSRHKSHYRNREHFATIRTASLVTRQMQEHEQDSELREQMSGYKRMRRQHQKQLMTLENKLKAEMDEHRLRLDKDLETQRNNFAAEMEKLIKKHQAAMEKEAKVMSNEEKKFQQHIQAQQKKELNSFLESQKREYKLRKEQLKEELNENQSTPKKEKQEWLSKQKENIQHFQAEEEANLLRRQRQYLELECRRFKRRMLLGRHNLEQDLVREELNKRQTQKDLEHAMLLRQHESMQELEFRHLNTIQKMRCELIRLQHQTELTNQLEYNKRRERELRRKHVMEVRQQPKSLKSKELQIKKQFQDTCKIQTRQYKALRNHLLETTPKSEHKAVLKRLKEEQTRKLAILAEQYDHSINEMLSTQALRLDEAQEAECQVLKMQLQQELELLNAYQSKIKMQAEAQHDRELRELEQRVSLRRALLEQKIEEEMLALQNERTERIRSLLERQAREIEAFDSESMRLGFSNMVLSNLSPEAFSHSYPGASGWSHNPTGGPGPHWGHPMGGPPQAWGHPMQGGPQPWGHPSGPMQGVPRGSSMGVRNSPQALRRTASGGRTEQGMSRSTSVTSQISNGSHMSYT
The conditions noted are these: at 1 µM.

The target of test [15] is T2, Serine/threonine-protein kinase TAO1 (Homo sapiens). The conditions noted are these: at 10 µM.
Test [16] concerns the target T3, Serine/threonine-protein kinase TAO2 (Homo sapiens) (UniProt Q9UL54).
T3 sequence (whole entry): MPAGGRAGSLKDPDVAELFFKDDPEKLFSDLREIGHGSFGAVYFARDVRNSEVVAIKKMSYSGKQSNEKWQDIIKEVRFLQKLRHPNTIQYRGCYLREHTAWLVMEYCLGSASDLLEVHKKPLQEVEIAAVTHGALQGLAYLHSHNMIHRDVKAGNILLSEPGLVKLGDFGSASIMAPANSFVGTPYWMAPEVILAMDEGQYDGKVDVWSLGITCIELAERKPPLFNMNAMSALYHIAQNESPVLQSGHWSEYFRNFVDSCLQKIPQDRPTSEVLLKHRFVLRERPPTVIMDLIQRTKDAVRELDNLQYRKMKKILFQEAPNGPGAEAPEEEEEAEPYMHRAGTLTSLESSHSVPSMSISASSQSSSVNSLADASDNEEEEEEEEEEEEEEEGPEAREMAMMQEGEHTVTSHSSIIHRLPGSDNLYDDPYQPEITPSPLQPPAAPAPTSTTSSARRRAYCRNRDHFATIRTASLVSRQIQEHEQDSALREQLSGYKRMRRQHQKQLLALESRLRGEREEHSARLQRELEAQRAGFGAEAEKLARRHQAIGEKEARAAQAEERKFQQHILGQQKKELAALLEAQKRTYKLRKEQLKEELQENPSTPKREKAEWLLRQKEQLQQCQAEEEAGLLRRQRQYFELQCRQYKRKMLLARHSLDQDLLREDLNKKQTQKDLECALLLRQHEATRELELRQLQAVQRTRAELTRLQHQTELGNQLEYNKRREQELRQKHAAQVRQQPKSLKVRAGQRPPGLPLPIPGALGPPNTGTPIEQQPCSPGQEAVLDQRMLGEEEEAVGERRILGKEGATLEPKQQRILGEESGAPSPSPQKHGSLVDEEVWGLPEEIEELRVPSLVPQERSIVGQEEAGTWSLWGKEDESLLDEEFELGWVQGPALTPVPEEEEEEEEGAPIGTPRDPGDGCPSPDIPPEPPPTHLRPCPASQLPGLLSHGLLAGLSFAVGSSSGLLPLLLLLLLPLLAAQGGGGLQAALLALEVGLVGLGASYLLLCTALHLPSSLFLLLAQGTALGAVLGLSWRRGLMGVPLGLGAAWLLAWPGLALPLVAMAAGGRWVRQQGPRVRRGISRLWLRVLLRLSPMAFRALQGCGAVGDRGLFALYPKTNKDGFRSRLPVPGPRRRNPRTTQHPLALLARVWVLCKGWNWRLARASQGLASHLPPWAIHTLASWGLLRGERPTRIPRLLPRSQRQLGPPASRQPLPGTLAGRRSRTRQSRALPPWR
The conditions noted are these: at 1 µM.

The target in test [17] is T3, Serine/threonine-protein kinase TAO2 (Homo sapiens). Particulars: at 10 µM.
In test [18] the target is T4, Serine/threonine-protein kinase TAO3 (Homo sapiens) (UniProt Q9H2K8).
T4 sequence (whole entry): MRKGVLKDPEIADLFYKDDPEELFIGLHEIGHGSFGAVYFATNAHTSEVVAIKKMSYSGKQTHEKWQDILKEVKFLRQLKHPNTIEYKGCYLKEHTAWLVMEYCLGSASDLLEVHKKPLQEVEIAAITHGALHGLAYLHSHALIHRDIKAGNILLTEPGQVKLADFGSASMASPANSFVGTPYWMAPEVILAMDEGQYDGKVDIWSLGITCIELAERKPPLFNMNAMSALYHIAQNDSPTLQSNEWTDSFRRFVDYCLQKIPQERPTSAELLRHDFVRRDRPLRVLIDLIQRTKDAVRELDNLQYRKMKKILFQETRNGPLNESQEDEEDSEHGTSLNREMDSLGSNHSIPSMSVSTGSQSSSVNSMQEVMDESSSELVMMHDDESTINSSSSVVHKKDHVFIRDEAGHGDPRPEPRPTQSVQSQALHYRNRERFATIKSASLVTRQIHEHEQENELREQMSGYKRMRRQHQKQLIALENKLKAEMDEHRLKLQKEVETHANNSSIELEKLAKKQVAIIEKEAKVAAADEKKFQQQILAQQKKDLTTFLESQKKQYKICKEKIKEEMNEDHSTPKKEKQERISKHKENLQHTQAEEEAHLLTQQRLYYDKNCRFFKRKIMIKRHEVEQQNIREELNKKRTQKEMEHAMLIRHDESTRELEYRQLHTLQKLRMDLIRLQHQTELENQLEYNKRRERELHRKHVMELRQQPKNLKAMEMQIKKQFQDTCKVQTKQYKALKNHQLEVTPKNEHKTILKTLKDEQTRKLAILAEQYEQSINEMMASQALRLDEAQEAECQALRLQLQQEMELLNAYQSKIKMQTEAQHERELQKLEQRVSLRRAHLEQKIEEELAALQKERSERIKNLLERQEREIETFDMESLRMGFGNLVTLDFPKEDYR
The conditions noted are these: at 1 µM.

Test [19] concerns the target T4, Serine/threonine-protein kinase TAO3 (Homo sapiens). The conditions noted are these: at 10 µM.
Test [20] concerns the target T5, Serine/threonine-protein kinase TBK1 (Homo sapiens) (UniProt Q9UHD2).
T5 sequence (whole entry): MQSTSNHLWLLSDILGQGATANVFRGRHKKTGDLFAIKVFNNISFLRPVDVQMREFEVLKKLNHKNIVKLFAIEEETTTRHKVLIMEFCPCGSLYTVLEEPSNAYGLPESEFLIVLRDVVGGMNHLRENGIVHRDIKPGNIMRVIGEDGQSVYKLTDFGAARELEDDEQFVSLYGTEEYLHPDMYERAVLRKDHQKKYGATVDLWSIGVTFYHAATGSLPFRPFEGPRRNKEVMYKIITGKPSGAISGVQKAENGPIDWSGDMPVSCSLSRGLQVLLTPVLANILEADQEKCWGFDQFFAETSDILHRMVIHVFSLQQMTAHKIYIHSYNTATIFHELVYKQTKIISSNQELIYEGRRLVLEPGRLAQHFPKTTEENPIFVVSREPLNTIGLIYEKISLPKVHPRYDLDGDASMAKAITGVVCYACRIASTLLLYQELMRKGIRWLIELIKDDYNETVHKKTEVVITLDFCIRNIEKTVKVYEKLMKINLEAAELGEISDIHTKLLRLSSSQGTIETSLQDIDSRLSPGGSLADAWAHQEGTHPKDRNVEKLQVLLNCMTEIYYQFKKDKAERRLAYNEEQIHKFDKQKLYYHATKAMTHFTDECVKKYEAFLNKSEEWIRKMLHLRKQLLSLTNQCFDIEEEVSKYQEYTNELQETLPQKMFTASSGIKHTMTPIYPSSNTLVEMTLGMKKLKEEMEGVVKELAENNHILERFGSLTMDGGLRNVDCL
The conditions noted are these: at 1 µM.

Each structure is given as a SMILES string.

SRSF protein kinase 2 (Homo sapiens), sequence (P78362 whole entry, looked up): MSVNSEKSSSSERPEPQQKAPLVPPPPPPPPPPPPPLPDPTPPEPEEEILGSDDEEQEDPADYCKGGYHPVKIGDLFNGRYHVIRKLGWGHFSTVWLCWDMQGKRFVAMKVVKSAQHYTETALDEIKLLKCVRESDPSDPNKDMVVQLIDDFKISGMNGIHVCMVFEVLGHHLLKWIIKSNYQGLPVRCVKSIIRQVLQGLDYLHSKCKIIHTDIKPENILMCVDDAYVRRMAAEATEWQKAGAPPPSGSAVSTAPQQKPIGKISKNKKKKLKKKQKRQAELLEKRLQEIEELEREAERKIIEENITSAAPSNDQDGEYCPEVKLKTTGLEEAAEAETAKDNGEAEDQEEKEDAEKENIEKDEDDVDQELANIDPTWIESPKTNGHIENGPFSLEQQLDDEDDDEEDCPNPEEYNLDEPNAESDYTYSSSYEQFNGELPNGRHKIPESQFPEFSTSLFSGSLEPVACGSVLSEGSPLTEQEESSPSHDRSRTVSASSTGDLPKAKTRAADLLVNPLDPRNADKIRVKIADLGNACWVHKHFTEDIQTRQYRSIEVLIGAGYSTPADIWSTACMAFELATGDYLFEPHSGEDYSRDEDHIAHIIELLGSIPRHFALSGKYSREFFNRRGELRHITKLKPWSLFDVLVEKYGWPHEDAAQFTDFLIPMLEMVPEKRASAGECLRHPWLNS
Serine/threonine-protein kinase 33 (Homo sapiens), sequence (Q9BYT3 whole entry, looked up): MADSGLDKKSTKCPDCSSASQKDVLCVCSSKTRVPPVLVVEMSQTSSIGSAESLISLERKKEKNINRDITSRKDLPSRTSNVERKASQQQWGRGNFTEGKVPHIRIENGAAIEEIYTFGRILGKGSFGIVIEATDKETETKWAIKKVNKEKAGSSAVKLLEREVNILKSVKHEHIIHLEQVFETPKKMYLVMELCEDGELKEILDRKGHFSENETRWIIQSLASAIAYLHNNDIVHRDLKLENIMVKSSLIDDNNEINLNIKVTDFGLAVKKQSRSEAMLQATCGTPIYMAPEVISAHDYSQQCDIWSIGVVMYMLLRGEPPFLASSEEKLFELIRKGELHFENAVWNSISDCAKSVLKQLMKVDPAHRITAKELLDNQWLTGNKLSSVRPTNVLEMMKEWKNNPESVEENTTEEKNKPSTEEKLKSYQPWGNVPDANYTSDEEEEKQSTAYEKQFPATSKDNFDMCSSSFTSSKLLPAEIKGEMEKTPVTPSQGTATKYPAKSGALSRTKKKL
SRSF protein kinase 1 (Homo sapiens), sequence (Q96SB4 whole entry): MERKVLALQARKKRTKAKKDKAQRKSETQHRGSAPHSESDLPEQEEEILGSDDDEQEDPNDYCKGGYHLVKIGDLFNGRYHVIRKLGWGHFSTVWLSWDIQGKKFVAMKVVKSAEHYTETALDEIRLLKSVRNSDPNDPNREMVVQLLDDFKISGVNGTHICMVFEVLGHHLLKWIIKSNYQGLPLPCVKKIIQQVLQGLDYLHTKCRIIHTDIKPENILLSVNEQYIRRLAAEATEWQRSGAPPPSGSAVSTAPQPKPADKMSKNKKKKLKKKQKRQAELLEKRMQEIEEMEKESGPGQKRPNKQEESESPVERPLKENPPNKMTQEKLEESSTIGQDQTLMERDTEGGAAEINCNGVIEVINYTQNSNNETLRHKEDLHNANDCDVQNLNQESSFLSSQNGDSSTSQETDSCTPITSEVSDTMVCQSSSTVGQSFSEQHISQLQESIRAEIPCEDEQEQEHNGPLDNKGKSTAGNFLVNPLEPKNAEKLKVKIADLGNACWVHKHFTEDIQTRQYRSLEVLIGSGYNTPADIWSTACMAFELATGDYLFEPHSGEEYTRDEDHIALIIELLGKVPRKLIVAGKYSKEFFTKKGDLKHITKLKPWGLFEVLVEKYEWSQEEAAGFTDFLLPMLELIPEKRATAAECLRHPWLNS
Serine/threonine-protein kinase PLK2 (Homo sapiens), sequence (Q9NYY3 whole entry, looked up): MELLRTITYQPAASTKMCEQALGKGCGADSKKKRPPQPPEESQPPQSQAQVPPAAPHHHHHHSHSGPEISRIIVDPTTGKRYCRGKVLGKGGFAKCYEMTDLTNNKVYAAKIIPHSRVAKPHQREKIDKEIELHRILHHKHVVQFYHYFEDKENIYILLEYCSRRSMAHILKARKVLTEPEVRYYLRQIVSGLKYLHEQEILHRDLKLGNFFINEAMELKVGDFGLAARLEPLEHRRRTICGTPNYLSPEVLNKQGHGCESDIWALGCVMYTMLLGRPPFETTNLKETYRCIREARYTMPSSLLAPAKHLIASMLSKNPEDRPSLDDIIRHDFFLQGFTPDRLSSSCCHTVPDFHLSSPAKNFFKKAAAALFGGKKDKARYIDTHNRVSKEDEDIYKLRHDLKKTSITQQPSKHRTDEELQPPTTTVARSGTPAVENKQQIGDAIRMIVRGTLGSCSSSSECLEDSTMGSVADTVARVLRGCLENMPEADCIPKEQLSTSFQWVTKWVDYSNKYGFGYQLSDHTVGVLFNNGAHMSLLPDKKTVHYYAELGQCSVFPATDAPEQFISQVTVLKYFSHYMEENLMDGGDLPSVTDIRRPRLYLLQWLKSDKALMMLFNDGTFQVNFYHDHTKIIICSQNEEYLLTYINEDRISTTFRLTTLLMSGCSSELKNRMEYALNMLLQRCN
Serine/threonine-protein kinase SIK1 (Homo sapiens), sequence (P57059 whole entry): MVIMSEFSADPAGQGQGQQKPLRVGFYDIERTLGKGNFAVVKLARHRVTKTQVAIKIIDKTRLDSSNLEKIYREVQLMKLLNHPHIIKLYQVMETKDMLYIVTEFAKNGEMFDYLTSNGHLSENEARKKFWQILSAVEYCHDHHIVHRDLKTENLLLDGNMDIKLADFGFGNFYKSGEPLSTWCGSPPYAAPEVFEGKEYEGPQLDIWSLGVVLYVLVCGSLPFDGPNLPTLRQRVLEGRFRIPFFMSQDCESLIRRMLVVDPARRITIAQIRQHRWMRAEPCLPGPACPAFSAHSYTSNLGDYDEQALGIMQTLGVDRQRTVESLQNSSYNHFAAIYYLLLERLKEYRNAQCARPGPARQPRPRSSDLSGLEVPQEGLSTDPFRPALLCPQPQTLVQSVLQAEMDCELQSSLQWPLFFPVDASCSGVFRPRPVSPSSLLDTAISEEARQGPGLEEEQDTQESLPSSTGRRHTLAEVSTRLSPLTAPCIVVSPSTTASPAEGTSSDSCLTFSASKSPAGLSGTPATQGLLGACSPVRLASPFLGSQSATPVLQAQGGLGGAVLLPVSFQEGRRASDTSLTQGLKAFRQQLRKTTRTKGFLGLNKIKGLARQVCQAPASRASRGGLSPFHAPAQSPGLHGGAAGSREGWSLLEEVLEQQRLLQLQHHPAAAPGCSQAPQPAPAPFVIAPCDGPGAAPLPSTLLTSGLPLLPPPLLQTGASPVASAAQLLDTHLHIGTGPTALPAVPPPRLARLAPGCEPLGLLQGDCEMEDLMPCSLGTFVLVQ

As to `Oc1ccc(Nc2nc(-c3ccc(Cl)cc3)cs2)cc1`, the residual activity in test [1] stood at 111%; in [2], 105%; in test [3], 111%; in [4] it was 116%; in test [5], 87%; in [6], 105%. Further, the residual activity in [7] worked out at 100%; in test [8], 110%; in test [9] it was 100%; in [10], 117%; in [11], 114%; in test [12], 112%. Besides, the residual activity in test [13] came to 98%; in test [14], 106%; in test [15] it was 85%; in [16], 118%; in test [17], 89%; in test [18], 99%. Further, the residual activity in test [19] turned out to be 95%; in test [20], 114%.
For the compound `Cn1cc(/C=C2\C(=O)Nc3ccc(S(N)(=O)=O)cc32)c2ccccc21`, the residual activity in [1] worked out at 11%; in test [2] it was 39%; in [3], 13%; in test [4] it was 36%; in test [5], 13%; in test [6], 22%. Besides, the residual activity in test [7] was found to be 10%; in test [8], 94%; in [9], 65%; in test [10], 38%; in test [11], 28%; in [12], 92%. In addition, the residual activity was determined as 77% in test [13]; 74% in [14]; 37% in [15]; 100% in test [16]; 88% in test [17]; 74% in test [18]. The residual activity in test [19] worked out at 66%; in test [20], 8%.
For the compound `COc1cc2ncnc(Nc3ccc(O)c(Br)c3)c2cc1OC`, the residual activity in test [1] was 22%; in test [2], 103%; in test [3], 100%; in test [4], 93%; in test [5] it was 88%; in [6] it was 76%. Further, the residual activity in test [7] is 45%; in test [8], 93%; in test [9], 85%; in test [10], 99%; in [11] it was 68%; in test [12] it was 81%. The residual activity in [13] came out at 62%; in test [14], 86%; in [15], 48%; in test [16], 98%; in [17], 75%; in test [18] it was 82%. The residual activity in [19] came out at 61%; in [20], 41%.
With `COc1ccc(CNc2nc(N(CCO)CCO)nc3c2ncn3C(C)C)cc1`, the residual activity in [1] was determined as 78%; in test [2] it was 95%; in [3] it was 67%; in test [4], 86%; in test [5] it was 65%; in test [6], 96%. Also, the residual activity in [7] was 83%; in [8] it was 91%; in test [9], 94%; in test [10] it was 94%; in test [11] it was 114%; in [12], 92%. For the same compound, the residual activity in test [13] came to 82%; in test [14], 96%; in test [15], 81%; in test [16], 96%; in test [17], 95%; in test [18], 92%. For the same compound, the results for the residual activity in test [19] and in [20] were 71% and 69%, respectively.
